In PubChem BioAssay AID999 (SRMLSC, 2007):
Unmarked numbers belong to inactive results. The source made the active and inactive calls.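 Rule for the calls: active = viability at or below 21.59%, 3 SD under the median of tested compounds; inactive = the rest.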

assay: viability loss in PTEN-deleted cells – cell-based, validation, diverse DP compound set (AID 999); settings: HCT116 PTEN-null viability, CellTiter-Glo, 60 h; at 10 µM; active compounds read low;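 note: 100% = median luminescence of untreated cell control wells and 0% = no signal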

| SMILES | viability |
| --- | --- |
| CCN(CC)C(=S)SSC(=S)N(CC)CC | 89.6% |
| CC[N+](CC)(CC)CC(=O)Nc1c(C)cccc1C | 105% |
| CC12CC3(O)OC(O1)C1(COC(=O)c4ccccc4)[C@@H]3CC21O[C@@H]1O[C@H](CO)[C@@H](O)[C@H](O)[C@H]1O | 95.3% |
| COc1ccc2cc3[n+](cc2c1OC)CCc1cc2c(cc1-3)OCO2 | 82.9% |
| COc1c(C)c2c(c(O)c1C/C=C(\C)CCC(=O)O)C(=O)OC2 | 40.1% |
| CC(=O)N[C@H]1C(O[C@@H]2O[C@H](C[C@@H](O)[C@H]3O[C@@H](N4CCC(=O)NC4=O)[C@H](O)[C@@H]3O)[C@H](O)[C@H](O)[C@H]2NC(=O)/C=C/CCCCCCCCCCC(C)C)OC(CO)[C@@H](O)[C@@H]1O (stereo partly drawn) | 52.8% |
| OCCN(CCO)c1nc(N2CCCCC2)c2nc(N(CCO)CCO)nc(N3CCCCC3)c2n1 | 96.3% |
| CCCCCCCCCCCCCCCC(=O)OCC(O)C1OC(=O)C(O)=C1O (stereo not drawn) | 101% |
| O=C(c1ccccc1)c1ccccc1 | 100% |
| O=c1[nH]c(=O)n(C2CCCO2)cc1F (stereo not drawn) | 101% |
| Cn1c(=O)c2[nH]cnc2n(C)c1=O | 97.1% |
| CO/N=C(\C(=O)N[C@@H]1C(=O)N2C(C(=O)O)=C(COC(C)=O)CS[C@H]12)c1csc(N)n1 | 89.4% |
| O=C(O)c1cc(=O)c2c(OCC(O)COc3cccc4oc(C(=O)O)cc(=O)c34)cccc2o1 | 98.8% |
| C/C(=C\CNc1ncnc2c1ncn2[C@@H]1O[C@H](CO)[C@@H](O)[C@H]1O)CO | 91.5% |
| C=CCc1ccc(O)c(-c2cc(CC=C)ccc2O)c1 | 98.7% |
| C=C1CC[C@H](O)C/C1=C/C=C1\CCC[C@]2(C)[C@@H]([C@H](C)CCCC(C)C)CC[C@@H]12 | 92.4% |
| Cc1cc2c(C(C)C)c(O)c(O)c(C=O)c2c(O)c1-c1c(C)cc2c(C(C)C)c(O)c(O)c(C=O)c2c1O | 13% (active) |
| NC(=NCc1ccccc1)NC(=O)c1nc(Cl)c(N)nc1N | 77.3% |
